Drawing on PubChem BioAssay AID1946 (Johns Hopkins Ion Channel Center, 2009), this text covers activity change vs negative control for 101 compounds.

SMILES strings stand for the structures. In all, about 2,400 compounds went through this assay and about 180 (7.5%) were called active. For the sample, actives were picked, then their nearest neighbours and some compounds at random. Values without a mark were called inactive.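 Rule for the calls: active = readout below zero, meaning a drop past 3 SD under the dofetilide-free negative control mean; inactive = the rest.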

The target of this experiment is Potassium voltage-gated channel subfamily KQT member 2 (Rattus norvegicus) (UniProt O88943). Kind of experiment: KCNQ2 blockade in CHO cells – cell-based, FluxOR thallium flux, counter-screen for hERG block protector project, confirmation (AID 1946). Particulars: FluxOR thallium flux fluorescence, at 10 µM, hits give low values, zero marks the 3-SD hit cutoff. (In general: Counterscreens check selectivity or assay interference.)
Sequence of Potassium voltage-gated channel subfamily KQT member 2 (Rattus norvegicus) (O88943 whole entry, looked up): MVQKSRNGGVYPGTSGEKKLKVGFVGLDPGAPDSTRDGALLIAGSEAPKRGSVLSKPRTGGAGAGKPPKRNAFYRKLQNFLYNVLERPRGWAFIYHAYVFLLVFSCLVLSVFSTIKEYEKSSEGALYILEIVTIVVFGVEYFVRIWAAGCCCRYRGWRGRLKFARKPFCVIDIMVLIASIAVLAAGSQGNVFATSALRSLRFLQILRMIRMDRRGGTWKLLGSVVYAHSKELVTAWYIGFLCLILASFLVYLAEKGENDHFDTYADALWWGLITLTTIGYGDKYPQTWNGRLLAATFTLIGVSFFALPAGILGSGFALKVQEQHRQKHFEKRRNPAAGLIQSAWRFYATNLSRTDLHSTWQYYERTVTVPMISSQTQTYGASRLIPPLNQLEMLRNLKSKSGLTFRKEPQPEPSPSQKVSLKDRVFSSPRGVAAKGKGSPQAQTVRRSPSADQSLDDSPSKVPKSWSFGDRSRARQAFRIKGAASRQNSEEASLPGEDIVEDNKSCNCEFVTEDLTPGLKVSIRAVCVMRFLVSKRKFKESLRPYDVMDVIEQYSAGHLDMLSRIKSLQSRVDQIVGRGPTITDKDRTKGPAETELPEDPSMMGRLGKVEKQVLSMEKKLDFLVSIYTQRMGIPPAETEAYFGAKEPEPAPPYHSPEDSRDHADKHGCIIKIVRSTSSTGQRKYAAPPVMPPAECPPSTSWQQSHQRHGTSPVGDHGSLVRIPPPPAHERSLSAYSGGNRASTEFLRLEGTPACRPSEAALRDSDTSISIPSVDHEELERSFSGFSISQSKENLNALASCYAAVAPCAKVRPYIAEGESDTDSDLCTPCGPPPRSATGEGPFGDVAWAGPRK
In the case of `COc1ccc(-n2nc(C)cc2Nc2ccccc2C(=O)O)cc1`, the activity change vs negative control is 43.7%.
With `O=C(COc1ccc2c3c(c(=O)oc2c1)CCC3)N[C@@H](Cc1ccccc1)C(=O)O` the figure was 31.1%; with `N/C(=N\OS(=O)(=O)c1cccc([N+](=O)[O-])c1)c1ccncc1`, 29.1%; with `COc1ccccc1C(=O)NNC(=O)C(=O)Nc1ccc(C)cc1`, 162%.
With `O=c1c2ccc(Cl)cc2nc(-c2cccc(C(F)(F)F)c2)n1O` the figure was 141%; with `C=CCSC1=C(C#N)C(c2ccccc2)CC(=O)N1` (stereo unspecified), -8.8% (active); with `Cn1ncc2c(NNC(=O)Cc3ccccc3)ncnc21`, 15.1%.
With `CC(=O)/C=C1/C(=O)Nc2ccccc21` the figure was -4.4% (active).
For `O=C(Nc1nc(=S)ss1)c1ccc(Cl)cc1Cl`, the activity change vs negative control was 122%.
On to `O=c1[nH]c(N2CCN(c3ccccc3)CC2)nc2c1CCCC2`, for which the activity change vs negative control was 12%.
On to `O=C(CN1CCN(Cc2ccccc2)CC1)NCc1ccccc1Cl`, for which the activity change vs negative control is 17.7%.
With `CCOc1ccc(NC(=S)NC(=O)c2ccco2)cc1` the figure was 37.5%.
With `O=C(N=Nc1c(O)[nH]c2ccc([N+](=O)[O-])cc12)c1cc(-c2ccccc2Cl)nc2ccccc12` the figure was 3.8%; with `Cc1ccc2oc3c(c(=O)c2c1)C(c1cccs1)N(CCCN(C)C)C3=O` (stereo unspecified), 21.6%; with `O=S(=O)(NC(=S)NC1CCCCC1)c1ccc(Br)cc1`, 36.7%.
With `CC(OC(=O)c1cc2c(s1)CCCCC2)C(=O)NC(N)=O` (stereo unspecified) the figure was -1.8% (active); with `CC1CN(C(=S)NC(=O)c2ccc(Cl)cc2)CC(C)O1` (stereo unspecified), 28.2%.
Take `CN(Cc1ccsc1)C(=O)CCc1nnc(Cc2c[nH]c3ccccc23)o1`: the activity change vs negative control is 10.6%.
With `O=C(CCN1C(=O)/C(=C/c2cccs2)SC1=S)Nc1cccc(C(=O)O)c1` the figure was 5.2%.
With `CC(/C=C1\SC(=S)N(NS(=O)(=O)c2ccccc2)C1=O)=C\c1ccccc1` the figure was 47.5%.
In the case of `Cc1ccc(C(=O)CC(=O)COc2ccc(Cl)cc2C)cc1`, the activity change vs negative control was 13.2%.
With `O=C(O)C1C2CCC(O2)C1C(=O)Nc1ccc(F)c(Cl)c1` (stereo unspecified) the figure was 10.3%; with `CN(C)c1ccc(NC(=O)CCCc2ccccc2)cc1`, 29.6%.
For `CC(=O)c1c(N)[nH]c(-c2ccccc2)nc1=S`, the activity change vs negative control was 22.9%.
In the case of `CCOc1ccc(NC(=S)NS(=O)(=O)c2cc(Br)ccc2OCC)cc1`, the activity change vs negative control was 50.4%.
For `CCC1(c2ccc(Cl)cc2)NC(=S)N(c2ccccc2)N1` (stereo unspecified), the activity change vs negative control is 108%.
`Cc1ccccc1NC(=O)CN1C(=O)S/C(=C\c2ccc(-c3cc(C(=O)O)ccc3C)o2)C1=O`: the activity change vs negative control was 10.7%.
As for `O=C(NC(=S)NCCC1=CCCCC1)c1ccc(Br)o1`, the activity change vs negative control is 26.5%.
With `CC(C)CCNC(=O)CCc1nnc(Cc2c[nH]c3ccccc23)o1` the figure was -0.6% (active); with `Cc1ccc(NC(=O)C(=O)NNC(=O)c2cccs2)cc1`, 83.8%.
In the case of `CCOC(=O)c1sc(NC(=S)NC(=O)c2ccccc2)nc1C`, the activity change vs negative control is 20.3%.
With `O=C(COc1ccccc1Cl)NC(=S)Nc1ccccc1N1CCCC1` the figure was 6.2%; with `C/C(=N/NC(=O)c1cc2ccccc2cc1O)c1ccco1`, 87.3%.
With `O=C(Cn1c(=O)c2cccn2c2ccccc21)NCCc1ccc(Cl)cc1`, the activity change vs negative control is -3.5% (active).
Turning to `Cc1cccc(NC(=S)NC(=O)c2ccco2)c1C`, the activity change vs negative control was 77.7%.
As to `O=C(NCc1cccs1)C1CCC(CNS(=O)(=O)c2cccs2)CC1` (stereo unspecified), the activity change vs negative control was -0.3% (active).
On to `O=C(COC(=O)C1CCC(=O)N1)Nc1cc(Cl)ccc1Cl` (stereo unspecified), for which the activity change vs negative control is 4.6%.
As to `C=CCn1c(SCc2ccc(C(=O)O)cc2)nc2sc(C)c(C)c2c1=O`, the activity change vs negative control is 68%.
With `CC1CCc2c(sc3[nH]c(=S)n(C)c(=O)c23)C1` (stereo unspecified) the figure was 100%.
With `Cc1ccc(C(=O)NNC(=S)NC(=O)c2ccccc2)cc1` the figure was -4.5% (active); with `COc1ccc(OC(=O)Cc2cccc3ccccc23)cc1`, 15.2%; with `CC(C)c1ccc(NC(=O)C2CC3CCC2C3)cc1` (stereo unspecified), 45.1%.
With `Cc1[nH]n(-c2cccc3ccccc23)c(=O)c1/C=N/c1sc2c(c1C#N)CCC2` the figure was 23.1%.
Turning to `CCOc1ccc2nc(/N=C/c3nc(-c4ccc(Br)cc4)oc3O)sc2c1`, the activity change vs negative control is 13.7%.
With `CN(C)c1oc(-c2ccccc2[N+](=O)[O-])nc1C#N` the figure was 16.4%; with `CCOC(=O)c1c(O)c2ccccc2n(C)c1=O`, 17.5%.
With `Cc1nn(C)c(C(=O)NC(=S)Nc2ccc([N+](=O)[O-])cc2)c1Cl`, the activity change vs negative control is 29.3%.
Regarding `Cc1ccc(-c2n[nH]c(=S)nc2-c2ccc(C)cc2)cc1`, the activity change vs negative control was 15.9%.
With `Cc1ccc(OC(=O)c2sc3ncn(C)c(=O)c3c2C)cc1` the figure was -1.4% (active); with `C=CCN(c1ccc(Cl)cc1)S(=O)(=O)c1cccc(C(=O)O)c1`, 26.2%; with `Cc1ccc(C(=O)NC(=S)N(C)Cc2ccccc2)cc1`, 28.6%.
With `CCC1CCc2c(sc(NC(=O)C3CC=CCC3C(=O)O)c2C#N)C1` (stereo unspecified) the figure was 32.7%; with `Cc1c(-c2ccn[nH]2)cc(NC(=O)c2ccc(Cl)cc2)c(=O)n1N`, -0.8% (active); with `CCn1ncc(Cl)c1C(=O)NC(=S)Nc1ccccc1Br`, 51.3%.
Consider `CCOc1cccc(C(=O)Nc2ccc3[nH]ncc3c2)c1`, for which the activity change vs negative control is 15.6%.
With `CC(C)n1c(=S)[nH]c2scc(-c3cccs3)c2c1=O` the figure was 119%; with `Cn1nc(C(F)(F)F)c(-c2ccc(Br)cc2)c1NC(=O)c1cccnc1`, -6.8% (active).
On to `O=C(CN1C(=O)S/C(=C\c2cc(Cl)c(O)c(Cl)c2)C1=O)Nc1ccccc1`, for which the activity change vs negative control was -7.3% (active).
With `CC1CCc2sc(-c3n[nH]c(=S)o3)cc2C1` (stereo unspecified) the figure was 35.3%; with `Cc1ccc(C(=O)Sc2cccccc2=O)cc1`, 102%.
In the case of `Fc1ccc(N2CCN(c3ccc4c(C(F)(F)F)cc(C(F)(F)F)nc4n3)CC2)cc1`, the activity change vs negative control was -5.3% (active).
With `O=S(=O)(c1ccc(F)cc1)N1CCN(c2ccc(F)cc2)CC1` the figure was 0.8%.
With `c1ccc(-c2n[nH]c(-c3ccccn3)n2)cc1` the figure was 20.5%; with `O=C(COc1ccc(Cl)cc1)N1CCN(Cc2ccc3c(c2)OCO3)CC1`, 22.9%.
With `Cc1ccc(C(C#N)c2ccc3c(C(F)(F)F)cc(C(F)(F)F)nc3n2)cc1` (stereo unspecified) the figure was 17.2%; with `COc1cc2c(cc1OC)C(c1ccc([N+](=O)[O-])cc1)N(C(C)=O)CC2` (stereo unspecified), -4% (active); with `C=CCN(CC=C)C(=S)NC(=O)Cc1cccc2ccccc12`, 25.1%.
As for `S=c1nc(C2CCCCC2)[nH]c2ccccc12`, the activity change vs negative control is 25.5%.
With `Cc1nc2ccc(C(=O)O)cc2[nH]1` the figure was 11.1%; with `CCCN(CCC)C(=S)NC(=O)c1ccc(Cl)cc1Cl`, 78%; with `CC1CCN(c2ccc3c(c2)S(=O)(=O)c2ccccc2C3=O)CC1`, -10.9% (active).
With `Cc1ccc(NC(=S)NC(=O)c2sc3ccccc3c2Cl)c(C(=O)O)c1` the figure was 36.9%; with `COc1ccc(C(=O)NCC(=O)OCn2nnc3ccccc3c2=O)cc1OC`, 5.4%; with `COc1cccc(C(=O)Nc2cccc(-c3ccc(N4CCOCC4)nn3)c2)c1`, 5.2%.
With `CC(C)NC(=O)Nc1n[nH]c(Nc2ccc(Cl)cc2)n1`, the activity change vs negative control was 34.6%.
Consider `O=C(c1ccc(Cl)c(S(=O)(=O)N2CCCC2)c1)N1CCN(c2ccccc2F)CC1`, for which the activity change vs negative control was 14.8%.
With `CCc1ccc(C(C)NC(=O)C2CCCC2)cc1` (stereo unspecified) the figure was 42.6%.
In the case of `CC(C)(C)c1ccc(C(=O)NC(=S)N2CCCCCC2)cc1`, the activity change vs negative control is 40.6%.
`COc1ccc(C(=O)CC(=O)C(=O)Nc2ccccc2OC)cc1`: the activity change vs negative control is 19.3%.
For the compound `COc1ccc(C(=O)NC(=S)N(Cc2ccccc2)Cc2ccccc2)cc1`, the activity change vs negative control was 51.4%.
With `Fc1cccc2sc(Nc3nnc(-c4ccccc4)o3)nc12` the figure was 109%; with `N#Cc1ccc(-c2nc3ccc(Br)cc3c(=O)n2O)cc1`, 40.3%; with `O=C(NN1C(=O)C2C(c3ccccc3)C=CC(c3ccccc3)C2C1=O)c1ccncc1` (stereo unspecified), -13% (active).
With `C/C(=N\NC(=O)c1cc2ccccc2cc1O)c1cc2ccccc2o1` the figure was 112%.
With `COc1cc(/C=C/C(=O)O)ccc1OS(=O)(=O)c1cc(C)ccc1C` the figure was 13.1%.
`COc1ccc(N(CC(=O)NCc2cccnc2)S(=O)(=O)c2ccccc2[N+](=O)[O-])c(OC)c1`: the activity change vs negative control was 4.1%.
As for `CCOC(=O)c1sc2nc(C)[nH]c(=S)c2c1C`, the activity change vs negative control was 32.7%.
As for `COc1ccc(S(=O)(=O)Nc2cccnc2)cc1`, the activity change vs negative control was -2.7% (active).
With `CC1Cc2ccccc2N1C(=S)NC(=O)c1cccc(Br)c1` (stereo unspecified) the figure was 143%.
Turning to `Cc1[nH]c(-c2ccccn2)nc(=S)c1Cl`, the activity change vs negative control was 107%.
With `Cc1cccc(OCC(=O)NC2CCCc3ccccc32)c1C` (stereo unspecified) the figure was -10.6% (active); with `COc1ccc(NC(=O)CC23CC4CC(CC(C4)C2)C3)cn1`, 73.9%.
For `Cc1ccc(N/C=C/C(=O)c2cccs2)cc1`, the activity change vs negative control was 5%.
With `CCOC(=O)/C(C)=N/NC(=O)c1ccc([N+](=O)[O-])cc1` the figure was 40.5%; with `CC1CC(C)CN(CCCNC(=O)Cc2c(C(=O)O)[nH]c3ccccc23)C1` (stereo unspecified), -0.3% (active).
As for `COC(=O)c1sc(NC(=S)NC(=O)c2ccccc2C)nc1C`, the activity change vs negative control was 41%.
Turning to `Nn1c(SCC(=O)Nc2ccc(OC(F)F)cc2)nnc1-c1ccco1`, the activity change vs negative control is -0.2% (active).
With `CCOC(=O)c1c(-c2ccccc2)csc1NC(=S)NC` the figure was 42%; with `Cc1cc(=O)oc2cc(OCC(=O)OCC(=O)NC(C)C)ccc12`, 12.7%; with `CCOc1ccc(N(CC)C(=O)COc2cc(=O)n(C)c3ccccc23)cc1`, -3.3% (active).
On to `CN(C(=S)NC(=O)c1ccc(Cl)cc1)C1CCCCC1`, for which the activity change vs negative control is 26.3%.
